# In PubChem BioAssay:
# Tests used:
# [1] = system: Human papillomavirus type 1a protein E7 (residues 44-93); experiment: HPV1a E7 fragment binders on microarrays, primary screen, biochemical, small-molecule microarray, residues 44-93, 635 nm fluorescence (AID 1108); conditions: small-molecule microarray binding, fluorescence 635 nm; higher = more signal;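 note: E7 fragment applied at 1 µg/mL in TBST for 1 h at 4 C; score combines spot fluorescence with its signal to noise ratio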
# [2] = modulators of HCV replicon luciferase signal, primary screen, HCV replication inhibitor project, Huh7 cells, luciferase reporter (AID 1109); conditions: 48 h, higher = more signal;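 note: huh7 hepatoma cells harbouring a luciferase neomycin HCV replicon reporter; luciferase luminescence as measure of HCV replicon replication; test concentration not given here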
# [3] = target: Left-right determination factor 2 (Homo sapiens) (UniProt O00292); experiment: LEFTY2 binders on small-molecule microarrays, primary screen, biochemical, small-molecule microarray, 635 nm fluorescence scan (AID 1110); conditions: LEFTY2 binding, higher = more signal
# Sequence of Left-right determination factor 2 (Homo sapiens) (O00292 whole entry, looked up): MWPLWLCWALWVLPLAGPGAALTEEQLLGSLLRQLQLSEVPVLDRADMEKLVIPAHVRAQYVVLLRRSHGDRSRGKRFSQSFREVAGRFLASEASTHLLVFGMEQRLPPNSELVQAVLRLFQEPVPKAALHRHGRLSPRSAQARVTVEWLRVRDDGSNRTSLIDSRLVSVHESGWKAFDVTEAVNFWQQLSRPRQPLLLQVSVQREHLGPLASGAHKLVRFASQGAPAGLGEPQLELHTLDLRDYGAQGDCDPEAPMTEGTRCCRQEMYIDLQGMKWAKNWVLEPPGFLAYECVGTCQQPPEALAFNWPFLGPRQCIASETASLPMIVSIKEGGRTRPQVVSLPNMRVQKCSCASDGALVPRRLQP
# [4] = target: Calmodulin-1 (Homo sapiens) (UniProt P0DP23); experiment: CALM1 binders on microarrays, EGTA buffer, profiling panel, biochemical, small-molecule microarray, Cy5-labelled CALM1 (AID 1111); conditions: Cy5-CALM1 binding fluorescence, higher = more signal;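 note: labelled calmodulin applied in Tris saline Tween buffer holding calcium plus EGTA and DTT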
# [5] = target: Calmodulin-1 (Homo sapiens) (UniProt P0DP23); experiment: calcium-bound CALM1 binders on microarrays, profiling panel, artefact control for SMM control-protein annotation, biochemical, small-molecule microarray, Cy5-labelled CALM1, plus calcium (AID 1112); conditions: Cy5-CALM1 binding fluorescence, higher = more signal;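 note: score merges spot fluorescence with signal to noise from triplicate slides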
# [6] = small-molecule microarray binders of probe aWnt5a, primary screen, biochemical, biotinylated probe, 635/667 nm fluorescence (AID 1113); conditions: higher = more signal;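 note: score merges 667 nm fluorescence intensity with signal-to-noise per printed feature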
# [7] = small-molecule microarray binders of probe aShh, primary screen, biochemical, biotinylated probe, 635/667 nm fluorescence (AID 1114); conditions: higher = more signal;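 note: probe is biotin-labelled aShh protein from a stem cell growth factor screen; measures binding of labelled protein to compounds printed on the slide; score merges feature fluorescence at 667 nm with signal-to-noise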
# [8] = small-molecule microarray binders of probe aNog, primary screen, biochemical, biotinylated probe, 635/667 nm fluorescence (AID 1115); conditions: higher = more signal;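 note: probe is biotinylated aNog protein used at 0.15 µg/mL for 1 h at 4 C; z-score combines 667 nm fluorescence of each spot with its signal to noise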
# [9] = target: Torsin-1A-interacting protein 1 (Homo sapiens) (UniProt Q5JTV8); experiment: LAP1 binders from COS7 cell lysate, primary screen, small-molecule microarray, 635/667 nm fluorescence (AID 1116); conditions: COS7-hLAP1 lysate binding, 635 nm fluorescence, higher = more signal
# Sequence of Torsin-1A-interacting protein 1 (Homo sapiens) (Q5JTV8 whole entry, looked up): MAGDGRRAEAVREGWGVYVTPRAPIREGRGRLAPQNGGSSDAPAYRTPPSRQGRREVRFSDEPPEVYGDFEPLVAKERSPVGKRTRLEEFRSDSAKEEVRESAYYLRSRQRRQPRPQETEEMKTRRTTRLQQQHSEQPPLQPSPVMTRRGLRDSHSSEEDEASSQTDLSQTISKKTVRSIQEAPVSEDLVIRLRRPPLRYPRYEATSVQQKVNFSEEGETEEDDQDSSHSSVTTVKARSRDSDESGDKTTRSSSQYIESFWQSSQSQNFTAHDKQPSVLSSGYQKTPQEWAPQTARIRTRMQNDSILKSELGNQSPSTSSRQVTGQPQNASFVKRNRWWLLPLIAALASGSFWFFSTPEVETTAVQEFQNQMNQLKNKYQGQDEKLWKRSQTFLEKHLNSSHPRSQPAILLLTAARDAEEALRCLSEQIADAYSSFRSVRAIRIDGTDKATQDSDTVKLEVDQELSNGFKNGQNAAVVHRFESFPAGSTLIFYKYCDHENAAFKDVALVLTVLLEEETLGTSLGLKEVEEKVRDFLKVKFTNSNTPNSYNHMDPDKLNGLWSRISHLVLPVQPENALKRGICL
# [10] = target: Alpha-bungarotoxin (Bungarus multicinctus) (UniProt P60615); experiment: alpha-bungarotoxin binders on microarray, profiling panel, artefact control for SMM control protein annotation, biochemical, small-molecule microarray, Alexa647 label, 635/667 nm fluorescence (AID 1117); conditions: alpha-BTX-A647 binding fluorescence, higher = more signal
# Sequence of Alpha-bungarotoxin (Bungarus multicinctus) (P60615 whole entry, looked up): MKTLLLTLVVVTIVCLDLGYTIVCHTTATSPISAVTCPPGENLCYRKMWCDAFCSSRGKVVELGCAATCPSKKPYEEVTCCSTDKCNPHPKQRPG
Compound,composite z-score [1],z-score [2],composite z-score [3],composite z-score [4],composite z-score [5],composite z-score [6],composite z-score [7],composite z-score [8],composite z-score [9],composite z-score [10]
C=CCOC(=O)[C@H]1[C@@H]2C(=O)O[C@@H](c3ccccc3)[C@@H](c3ccccc3)N2[C@@H](c2ccc(OCCOC(=O)[C@H]3C[C@H]4C(=O)N[C@@H](CCCC[N+](C)(C)C)C(=O)N4[C@H]3c3ccc(O)cc3)cc2)[C@]12C(=O)Nc1ccc(I)cc12,0.756,-0.537,0.853,-0.421,-0.0782,0.0549,1.11,1.86,0.218,0.659
COC(=O)[C@H](Cc1ccccc1)N[C@@H](/C=C/C1CC1)[C@H](O)Cc1ccccc1,-0.431,-0.95,-0.517,0.125,-0.736,0.454,-0.309,-0.349,0.729,0.342
COCCCNC(=O)[C@@H]1c2ccccc2C(=O)N(Cc2ccccc2Cl)[C@H]1c1ccc(CO)cc1,0.867,0.318,0.67,-0.48,-0.613,-0.0792,0.0684,-0.382,1.51,-0.195
COc1cc2c(cc1OC)CN(C(=O)[C@H]1[C@@H]3C(=O)O[C@@H](c4ccccc4)[C@@H](c4ccccc4)N3[C@@H](c3ccc(O)cc3)[C@]13C(=O)Nc1ccccc13)CC2,1.46,-2.54,0.0835,0.92,0.427,-0.166,-0.0289,0.386,1.01,1.43
CCOC(=O)C[C@H]1[C@H](OC(=O)c2ccc(C(=O)c3ccccc3)cc2)[C@@H](NC(=O)c2ccc3ccccc3c2)c2cc(OCCCO)ccc2N1C(=O)Cc1ccc(OC)cc1,0.86,-0.989,-0.0254,1.14,0.187,-0.0405,-0.0553,0.177,0.669,0.729
CC(C)N1C(=O)C[C@@](C(=O)NCC(F)(F)F)(c2ccc([N+](=O)[O-])cc2)[C@H]1c1ccc(CO)cc1,0.627,-0.672,-0.383,-0.273,-0.411,-0.178,-0.372,-0.368,-0.0079,0.259
COCCOC(=O)N1C(=O)[C@@]2(c3ccccc31)[C@H](c1ccc(O)cc1)N1[C@H](c3ccccc3)[C@H](c3ccccc3)OC(=O)[C@H]1[C@@H]2C(=O)Nc1nc2ccccc2s1,1.19,-0.993,0.118,1.29,0.501,-0.0276,0.249,0.0308,1.33,1.87
COc1ccc(C(O)C2C=CC3C(=O)N(Cc4ccccc4)C(=O)C3N2n2cnnc2)cc1OCc1ccccc1 (stereo not given),0.958,-1.04,-0.355,0.0367,-0.485,-0.096,-0.18,0.393,0.383,0.161
CN1C(=O)C2C=CC(C(O)c3ccco3)N(Nc3ccccc3)C2C1=O (stereo not given),0.282,0.0751,0.232,-0.276,-0.833,-0.0192,0.199,-0.165,0.272,0.35
CCOC(=O)C[C@H]1[C@H](OC(=O)c2ccc(C(=O)c3ccccc3)cc2)[C@@H](NC(=O)c2ccccc2)c2cc(OCCCO)ccc2N1C(=O)Cc1ccc(OC)cc1,0.525,-0.283,0.366,0.0941,-0.222,-0.107,-0.195,-0.205,0.738,0.178
O=C(OCc1ccccc1)C1=CCC2c3[nH]c4ccccc4c3C(=O)C1N2S(=O)(=O)c1ccccc1[N+](=O)[O-] (stereo not given),1.42,-2.6,0.831,0.418,-0.369,0.0597,0.14,-0.549,0.432,0.584
COCCOC(=O)N1C(=O)[C@@]2(c3cc(C#CCNC(N)=O)ccc31)[C@H](C(=O)Nc1nc3ccccc3s1)[C@H]1C(=O)O[C@H](c3ccccc3)[C@H](c3ccccc3)N1[C@@H]2c1ccc(OCCO)cc1,1.26,-1.08,0.825,1.37,0.662,0.003,-0.382,-0.229,0.415,1.24
C=CCNC(=O)[C@@H]1[C@H]2C(=O)O[C@H](c3ccccc3)[C@H](c3ccccc3)N2[C@H](c2ccccc2OCCO)[C@@]12C(=O)N(C(=O)OCCOC)c1ccccc12,1.43,-2.64,0.877,0.926,-0.464,0.132,0.126,-0.331,0.784,1.25
C=CCNC(=O)[C@@H]1[C@H]2C(=O)O[C@H](c3ccccc3)[C@H](c3ccccc3)N2[C@H](c2ccc(O)cc2)[C@@]12C(=O)Nc1ccc(C#CCNC(N)=O)cc12,1.28,-0.365,-1.09,-0.0555,-0.28,-0.124,0.157,-0.125,1.4,-0.234
O=C1c2ccccc2[C@](Cc2ccccc2I)(C(=O)NCC(F)(F)F)[C@H](c2ccc(CO)cc2)N1Cc1ccccc1Cl,1.41,-0.798,-0.141,1.03,0.512,-0.0472,0.0632,-0.239,0.208,0.918
C=CCNC(=O)[C@H]1[C@@H]2C(=O)O[C@@H](c3ccccc3)[C@@H](c3ccccc3)N2[C@@H](c2ccccc2OCCO)[C@]12C(=O)Nc1ccc(C#CCCO)cc12,1.39,-2.26,0.607,-0.231,-0.09,0.0357,-0.206,0.0703,0.567,0.365
C=CCOC(=O)[C@H]1[C@@H]2C(=O)O[C@@H](c3ccccc3)[C@@H](c3ccccc3)N2[C@@H](c2ccc(OCCOC(=O)[C@H]3C[C@H]4C(=O)N[C@@H](CCCCNC(C)=O)C(=O)N4[C@H]3c3ccc(O)cc3)cc2)[C@]12C(=O)Nc1ccc(I)cc12,0.804,-3.26,0.418,0.124,-0.732,-0.0236,0.123,-0.238,0.612,0.963
